Screening results: PubChem, National Center for Advancing Translational Sciences (NCATS)
This is a sample that favours compounds with a hit; in the whole collection about 19% have one here.
HT1080 IDH1KD tx – toxicity to HT-1080 IDH1 knockdown cells (counter line). actives 2% (n = 360,000). Potency, µM (highest dose often 46.1 µM), without a hit: at the top dose activity, negative = toxicity, hits mostly cytotoxic. AID 686971. HT-1080 IDH1 knockdown viability, ATP luminescence, 48 h;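 note: 0% = DMSO wells and -100% = cell-free medium wells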
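Cytotoxicity counter-line: IDH1KD HT-1080, 48 h, CellTiter-Glo. Curves classed by r2, magnitude and activity.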
KB-V1 cytotox – KB-V1 MDR subline cytotoxicity; KB-V1 MDR cells viability, CellTiter-Glo, 72 h; Potency, µM (top dose mostly 46.1 µM), hits mostly cytotoxic; actives 3.4% (n = 400,000); note: nearly all actives have a fitted effect of over 60% in size
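KB-V1 cells (P-gp-expressing MDR subline of KB-3-1) in phenol-red-free DMEM with 10% FBS were exposed to library compounds over a concentration series for 72 h at 37 degrees C. Viability read by CellTiter-Glo luminescence; concentration-effect curves fitted after normalization.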
DT40 TDP1 CPT – growth inhibition of DT40 Tdp1-/-;hTDP1 cells with camptothecin (screen for TDP1 inhibitors). chicken DT40 Tdp1-/-;hTDP1 cells + 20 nM CPT, ATP luminescence, 48 h. Potency, µM (series often up to 46.2 µM), for inactives: at the top dose activity change, negative = growth inhibition, hits mostly inhibitors. actives 12% (n = 420,000); note: nearly all actives have a fitted effect of over 55% in size
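Cell growth measured by CellTiter-Glo luminescence after a minimum 48 h, 37 C compound exposure with 20 nM CPT in Tdp1-knockout DT40 cells stably expressing hTDP1, seeded 400/well; qHTS titration format.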
HT1080NT lethal – kills 2HG-producing HT-1080-NT fibrosarcoma cells; AID 686970; HT-1080-NT fibrosarcoma viability, CellTiter-Glo ATP luminescence, 48 h; actives 1.6% (n = 360,000); Potency, µM (titrated, usually from 46.1 µM), for inactives: top-dose activity, negative = less viability, usual class: cytotoxic;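 note: NT is the 2HG producing partner of a matched IDH1 knockdown line; 0% = DMSO-treated cells and -100% = media-only wells without cells; nearly all actives have a fitted effect of over 55% in size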
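Viability of the 2HG-overproducing fibrosarcoma line after 48 hours of compound exposure at 37 degrees C was determined by luminescence with CellTiter-Glo, and concentration-effect curves were then fitted and categorized.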
KB-3-1 cytotox – kills parental KB-3-1 adenocarcinoma cells. KB-3-1 viability, CellTiter-Glo ATP luminescence, 72 h. Potency, µM (titrated, usually from 46.1 µM), hits mostly cytotoxic. actives 1.4% (n = 400,000); note: nearly all actives have a fitted effect of over 60% in size
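Parental KB-3-1 viability, qHTS format: 72 h compound exposure, 37 °C; CellTiter-Glo; media-only wells and DMSO plates as controls; concentration-effect fits on corrected data.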
DT40 TDP1 no CPT – qHTS for Inhibitors of human tyrosyl-DNA phosphodiesterase 1 (TDP1): qHTS in cells in absence of CPT; DT40 Tdp1-/- hTDP1 cells, no CPT, ATP luminescence, 48 h; Potency, µM (top dose mostly 46.2 µM), without a hit: top-dose activity change, negative = growth inhibition, most hits filed as inhibitors; actives 15% (n = 420,000); note: nearly all actives have a fitted effect of over 55% in size
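Chicken DT40 Tdp1-/- cells stably complemented with human TDP1 were seeded at 400 cells/well with DMSO in place of 20 nM camptothecin. After compound pinning, cells grew at least 48 hr at 37 °C; viability read by CellTiter-Glo luminescence.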
* = called active by the depositor; i = inactive; ? = inconclusive; · = no result shown; [ ] = remark or other dose. Calls come from the whole dose curve; as a rule, active = well fitted curve in the direction sought with a large enough effect; inconclusive = small, poorly fitted or top-dose-only effect, or another doubt; inactive = no such curve, though single readings can be large; an effect the other way counts as inactive or inconclusive. Unless noted, % is set by controls: 0 for no effect and ±100 for the full control effect; potency is the fitted concentration of half-maximal effect.

SMILES | HT1080 IDH1KD tx | KB-V1 cytotox | DT40 TDP1 CPT | HT1080NT lethal | KB-3-1 cytotox | DT40 TDP1 no CPT
Cc1c(C(=O)Nc2ccc3c(c2)OCO3)sc2nc(-c3ccccc3)cn12 | 7% | i | ? | -2% | i | ?
CC/C(Cc1ccccc1)=N/NC(=O)CNC(=O)c1ccc(Cl)cc1Cl | -2% | i | -21% | 4% | i | -9%
COc1cccc(NC(=O)CCS(=O)(=O)c2cc3c(cc2Cl)NC(=O)CO3)c1 | 3% | ? | -8% | 4% | i | 16%
CC(=O)N1CCCc2cc(S(=O)(=O)N3CCCC(C(=O)N4CCN(c5cc(C)ccc5C)CC4)C3)ccc21 (stereo not drawn) | ? | ? | 6.5µM* | ? | ? | 6.5µM*
COc1ccc(N(C(=O)COc2ccc(Br)cc2)S(=O)(=O)c2ccc(C)cc2)cc1 | · | i | ? | · | i | 21µM*
N#Cc1ccccc1OCC(=O)OCC(=O)Nc1ccc2c(c1)OCO2 | 0% | i | -8% | 2% | i | 23%
COc1ccc2c(C#N)c3ccccn3c2c1 | 1% | i | ? | -1% | i | 23µM*
CCC(C)NC(=O)Cn1c(=O)n(-c2cc(OC)cc(OC)c2)c(=O)c2ccccc21 (stereo not drawn) | · | ? | 0% | · | i | -11%
Nc1c(C(=O)N/N=C/c2ccc([N+](=O)[O-])cc2)cnn1-c1ccccc1 | 0% | i | -20% | 28% | i | -19%
O=C(CN(c1cccc(Br)c1)S(=O)(=O)c1ccccc1)N1CCc2ccccc2C1 | · | i | 15µM* | · | i | 15µM*
Cc1ccc(NC(=O)NCC2CCN(Cc3cccc(Cl)c3)CC2)cc1Cl | -13% | ? | ? | 12µM* | ? | 16µM*
COc1ccc(C(=O)/C=C2/c3ccccc3CC(C)(C)N2C)cc1OC | 12% | ? | ? | 6% | i | 16µM*
O=C(Nc1ccncc1)C1CCN(S(=O)(=O)c2ccccc2)CC1 | -7% | i | ? | -11% | i | ?
CCN(CC)S(=O)(=O)c1ccc(OC)c(NC(=O)CSc2ccccc2)c1 | -9% | i | -30% | -5% | i | ?
OCC1CCN(Cc2cn(Cc3ccccc3)nc2-c2cc3ccccc3o2)CC1 | ? | ? | ? | ? | i | ?
CC1=C(C(=O)OC2CCCCCC2)C(c2ccc(Cl)cc2Cl)CC(=O)N1 (stereo not drawn) | · | i | 15µM* | · | i | 16µM*
COC(=O)N1CCC2(CC1)CCN(c1ncccn1)CC2 | · | · | -2% | · | · | -20%
CC(=O)C(=Cc1cccc(C#N)c1)C(=O)c1ccccc1 | ? | ? | 16µM* | ? | ? | 16µM*
CC1C=CCC2C(=O)N(c3cccc(C(=O)Nc4ccc(F)cc4)c3)C(=O)C12 (stereo not drawn) | -13% | · | -25% | 0% | · | -15%
O=C(Nc1ccc(Cl)c(Cl)c1)Nc1ccccc1C(=O)O | ? | 15µM* | -10% | ? | ? | -15%
CCOC(=O)N1CCc2c(sc3c2c(=O)n(CCc2ccccc2)c(=O)n3Cc2c(F)cccc2Cl)C1 | · | · | ? | · | · | 26µM*
COc1ccc(NS(=O)(=O)c2cc(OC)ccc2NC(=O)c2cc(C)oc2C)cc1 | 5.8µM* | ? | 5.2µM* | 5.8µM* | ? | 2.6µM*
CC(C)(C)c1cc(C(=O)NCc2ccccc2)ccn1 | -17% | ? | 13µM* | -5% | i | ?
O=[N+]([O-])c1cccc2c1ccc1ncccc12 | ? | i | -2% | ? | i | -18%
CN(Cc1nccs1)C(=O)C1CCC(=O)N(Cc2ccccc2F)C1 (stereo not drawn) | -16% | · | -21% | 0% | · | 0%
SMILES | HT1080 IDH1KD tx | KB-V1 cytotox | DT40 TDP1 CPT | HT1080NT lethal | KB-3-1 cytotox | DT40 TDP1 no CPT
CCN1CCCC1CNC(=O)c1cc2c(C)nc3ccccc3c2o1 (stereo not drawn) | -17% | ? | -1% | -1% | i | -28%
O=c1cc(S(=O)(=O)Cc2ccccc2)[nH]c(=O)[nH]1 | 11% | i | 0% | 12% | i | 7%
O=C(Nc1cccc(F)c1)N1CCC2(CC1)CCN(C(=O)c1csnn1)CC2 | · | · | 7% | · | · | -24%
COc1cc2oc3ccccc3c2cc1N(CC(=O)N1CCCCC1)S(=O)(=O)c1ccc(C)cc1 | -14% | i | ? | -19% | i | 23µM*
O=C(c1ccc2c(=O)n3c(nc2c1)CCCCC3)N1CCN(c2ccc([N+](=O)[O-])cc2)CC1 | 13% | i | ? | 8% | i | ?
Cc1ccccc1/C=C/c1nc2ccccc2c(=O)n1Cc1ccccc1 | 16% | i | 2% | 4% | i | -2%
CN(C)c1ccc(/C=C2\C(=O)/C(=C\c3ccc(N(C)C)cc3)c3ccccc32)cc1 | · | i | ? | · | i | ?
CC(C)(C)c1nn(-c2ccccc2)c2[nH]c(=O)c(CNCc3ccc4c(c3)OCO4)cc12 | -30% | i | 18µM* | ? | ? | ?
O=C(O)/C=C/C(=O)Nc1ccc(Oc2ccccc2)cc1 | 1% | i | -1% | -1% | i | -12%
O=C(Nc1ccc2c(c1)OCO2)C1CCCN(S(=O)(=O)c2cccs2)C1 (stereo not drawn) | -14% | i | 16µM* | -6% | i | ?
CCN(C(=O)COC(=O)/C=C/c1ccc(Cl)c(Cl)c1)c1c(N)n(Cc2ccccc2)c(=O)[nH]c1=O | 0% | i | 3.7µM* | 6% | i | 2.1µM*
COc1ccc(NC(=O)CN2CCC(C(=O)c3ccc(C)cc3)CC2)c(OC)c1 | 4% | i | ? | 8% | i | ?
CC(C)CNc1ncnc2c1ncn2[C@H]1CN(Cc2cccc3ccccc23)C[C@@H](CO)O1 | ? | ? | 18µM* | ? | i | ?
Cc1cccc(OCCC(=O)Nc2ccc(F)c(F)c2)c1 | -4% | ? | -4% | 2% | i | -8%
CCCCN(C(=O)CSc1ncn[nH]1)c1c(N)n(Cc2ccccc2)c(=O)[nH]c1=O | -2% | i | -17% | -1% | i | 20%
Cc1cccc(-c2noc(CN(C(=O)c3c(-c4ccccc4Cl)noc3C)C(C)C)n2)c1 | -1% | ? | 21µM* | -1% | ? | 18µM*
